Source: PubChem BioAssay AID2284109 (EPA ToxCast)
Calls of active or inactive are those of the source. Rule for the calls: active = hit-call score of the fitted dose curve at least 0.9, where 1 is the maximum; inactive = score below 0.9.

What follows are compounds tested against human p38beta (SAPK2) CMGC Kinase, MAPK11 (gene 5600) (UniProt Q15759) (assay: ERF_KP_ENZ_hMAPK11: Eurofins (ERF) Enzymatic Radiometric [10 uM ATP] KinaseProfiler LeadHunter Assay for human p38beta (SAPK2) CMGC Kinase).
Chain of human p38beta (SAPK2) CMGC Kinase, MAPK11 (gene 5600) (Q15759 whole entry, looked up): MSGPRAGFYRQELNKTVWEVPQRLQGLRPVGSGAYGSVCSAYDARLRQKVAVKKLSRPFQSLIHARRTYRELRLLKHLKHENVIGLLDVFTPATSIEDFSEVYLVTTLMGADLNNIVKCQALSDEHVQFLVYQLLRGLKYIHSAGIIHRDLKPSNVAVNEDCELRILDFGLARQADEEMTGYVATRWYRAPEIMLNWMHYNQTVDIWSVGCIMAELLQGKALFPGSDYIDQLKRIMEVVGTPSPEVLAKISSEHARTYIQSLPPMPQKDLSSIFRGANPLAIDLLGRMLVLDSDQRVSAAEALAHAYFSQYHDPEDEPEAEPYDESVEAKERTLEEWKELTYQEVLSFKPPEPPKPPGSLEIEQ
Experimental: ERF_KP_ENZ_hMAPK11 is a biochemical, single-readout assay that uses extracted gene-proteins in a cell-free assay. Measurements were taken 0.66 hour after chemical dosing in a 96-well plate. See SAPK2 (p38beta) Human CMGC Kinase Enzymatic Radiometric Assay [10 uM ATP], KinaseProfiler.ERF_KP_ENZ_hMAPK11 is an assay component calculated from the ERF_KP_ENZ_hMAPK11 assay. It is designed to measure enzyme activity using a type of enzyme reporter as detected by scintillation counting with radiometry technology.Data from the assay component ERF_KP_ENZ_hMAPK11 was analyzed at the assay endpoint, ERF_KP_ENZ_hMAPK11, in the positive analysis fitting direction relative to DMSO as the negative control and baseline of activity. Using a type of enzyme reporter, loss-of-signal activity can be used to understand changes in enzymatic activity as they relate to gene MAPK11. To generalize the intended target to other relatable targets, this assay endpoint is annotated to the kinase intended target family, where the subfamily is serine/threonine kinase.
SAPK2b (h) is incubated with 25 mM Tris pH 7.5, 0.02 mM EGTA, 0.33 mg/mL myelin basic protein, 10 mM MgAcetate and [gamma-33P]-ATP (specific activity and concentration as required). The reaction is initiated by the addition of the Mg/ATP mix. […]

SMILES | AC50
O=C(/C=C/c1ccc(O)cc1)CC(=O)/C=C/c1ccc(O)cc1 | 0.293 nM (active)
